Data on 104 compounds can be found in ChEMBL document CHEMBL3988442, “University of Dundee, Small-Polar-MMV Screening Library” (2021).

In all, about 53,000 compounds went through this assay and about 900 (1.7%) showed an effect of 50% or more. The full list was thinned out, with strong results kept by preference.

In the test the test system is Mycobacterium tuberculosis. Kind of test: Cornell - Phenotypic assay to identify agents that inhibit growth of Mycobacterium tuberculosis. More on the design: scale not given: direction of the effect not stated beside the values. As to conditions: 10 mM as filed; unlikely as a test dose. In kind it is functional.
On to `O=C(O)C(F)(F)F.O=C(O)C(F)(F)F.c1c(CN2CCCC2)nc2n1CCN(C1CCOCC1)C2`, for which the “Percent Effect” value was determined as 3.362%.
As to `CCSc1cccc(NCc2cccnc2)c1`, the “Percent Effect” value is recorded as 12.75%.
The figure for `CC(C)(C)CNC(=O)c1ccc(C(=O)O)nc1` is 11.56%.
As for `CC(=O)N[C@@H]1CN(C2CCN(c3cccc(Cl)c3)CC2)C[C@H]1C(C)C`, the “Percent Effect” value was determined as 62.82%.
The result for `COc1ccc(C(=O)NCCC(N)=O)c(I)c1` reads -0.6619%; that for `CC1CCC(NS(=O)(=O)CC(=O)NC(C2CC2)C2CC2)CC1` (centres undefined), -19.5%.
Consider `CC(=O)N1CCCC1CCc1ccc(Cl)nn1` (centres undefined), for which the “Percent Effect” value is given as 30.13%.
The result for `COc1cn(-c2ccccc2)nc1C(=O)NCCN1CCCC(C)C1` (centres undefined) reads -24.88%.
On to `Cc1ccc(C(=O)N2CCSCC2)cc1NC(=O)NCCO`, for which the “Percent Effect” value amounted to 4.458%.
For `Cc1ccc(C(=O)N2CC[C@@]3(C[C@@H](NS(C)(=O)=O)CCO3)C2)s1`, the “Percent Effect” value was 6.984%.
The figure for `Cc1nonc1OCCNC(=O)COc1ccc(F)cc1F` is 26.66%; for `CCc1c(C)nc(-n2nc(C3CC3)cc2NC(C)=O)[nH]c1=O` it is 9.536%.
As to `COc1cccc(/C=C/CCN2CCCN(C(C)=O)CC2)c1`, the “Percent Effect” value is 68.14%.
As to `CCn1cncc1CN1CCc2nc3sccc3c(=O)n2CC1`, the “Percent Effect” value is on record as 47.13%.
Turning to `COCCC(=O)NCc1ccc(-c2ncncc2C(=O)N(C)C)cc1`, the “Percent Effect” value is 32.24%.
Take `CCOc1c(Cl)cc(/C=C/c2ncc(C(=O)O)s2)cc1OC`: the “Percent Effect” value is 33.38%.
Regarding `COCCNC(=O)c1c(-n2cnnn2)sc2c1CCCC2`, the “Percent Effect” value is on record as 24.57%.
The result for `CCC(CN1CCCC1)NC(=O)C1(c2ccc(F)cc2)CC1` (centres undefined) reads 38.36%.
With `O=C(CN1CCCC1Cn1cncn1)Nc1ccnn1C1CCCC1` (centres undefined), the “Percent Effect” value is 39.34%.
The result for `Cc1c(Br)cccc1C(=O)Nc1cc(C(N)=O)n(C)c1` reads 2.948%.
On to `CCc1nc(CNC2CCN(c3ccc(OC)cc3)CC2)cs1`, for which the “Percent Effect” value came to 27.61%.
The result for `CN(C)[C@@H]1CN(Cc2ccc(O)cc2)C[C@H]1c1cn(C)c2ccccc12.Cl` reads -25.68%; that for `CC1Cc2ccccc2N1Cc1occc1C(=O)O` (centres undefined), -3.286%; that for `Cc1ccsc1CN(c1nc(CCN)nc2ccccc12)C1CC1`, 64.64%.
On to `O=c1cc(CN2CCCC2)nc2n1CCCN(CC1CC1)C2`, for which the “Percent Effect” value was determined as -16.69%.
The result for `Cc1cc(CNc2cc(Cl)ccc2Cl)no1` reads 51.97%.
For `COC(=O)c1ccc(Cn2cnc(C#N)n2)cc1`, the “Percent Effect” value is listed as 33.09%.
The figure for `CC1CCCN(c2ncc(-c3ccccc3F)c(-c3nccn3C)n2)C1` (centres undefined) is 50%.
In the case of `O=C(c1ccccn1)N1CCC(Oc2cccnc2)CC1`, the “Percent Effect” value was -17.68%.
Consider `CCC1CN(CCCNS(C)(=O)=O)c2ccccc2O1` (centres undefined), for which the “Percent Effect” value is reported as 99.54%.
The result for `c1csc(N2CCN(c3ncnc4sccc34)CC2)n1` reads 8.465%; that for `CCn1cc(CNC(=O)C(C)C)cn1`, 7.058%.
For `Cc1nc(NC2CCCC2)cc(C2CCN2C(=O)c2ccccn2)n1` (centres undefined), the “Percent Effect” value was -60.39%.
The result for `COc1ccc(Br)c(NC(=O)NCc2ncnn2C)c1` reads -5.732%.
The figure for `Cc1cc(N2CCC(O)(CN(C)C(=O)CCN)CC2)c2cnccc2n1` is 43.24%; for `CCC1CCCN(S(=O)(=O)c2cnc3onc(C)c3c2)C1` (centres undefined) it is 54.72%; for `Cc1cnn(CC2CCCN2C(=O)CCc2nc3ccccc3[nH]2)c1` (centres undefined) it is 16.22%.
`Cc1nc(C)c(CCN2CCC(Oc3ccccc3F)CC2)s1`: the “Percent Effect” value amounted to 50.26%.
As to `Cc1nn(C)c(N(C)C)c1CNCC(O)c1ccccc1` (centres undefined), the “Percent Effect” value was -2.094%.
The figure for `CN(CC(=O)NCCc1ccccn1)C(=O)c1cccs1` is -9.987%; for `Cc1cccnc1[C@H](C)Nc1nc(-c2cccnc2)nc2c1CNC2` it is 56.46%.
The figure for `COc1cccc(CNC(=O)Cn2ccc3c(C)nn(C)c3c2=O)c1` is 4.678%; for `CCOCCC1(CNC(=O)c2ccncc2)CCC1` it is 19.62%; for `COCC(C)NC(=O)CCCn1cnc2ccccc2c1=O` (centres undefined) it is 7.524%.
The result for `CC(Cn1cncn1)NCc1csc2c1CCCC2` (centres undefined) reads 6.492%; that for `Cc1cc(CN2C[C@@H]3COC[C@@H](C(=O)N4CCCCO4)[C@@H]3C2)oc1C.O=C(O)C(F)(F)F`, 19.33%; that for `CCS(=O)(=O)N1CC(c2nc(-c3ccsc3)no2)C1`, -31.96%.
As for `N#Cc1ncn(CC(=O)Nc2cc(Cl)ccc2F)n1`, the “Percent Effect” value is reported as 104.7%.
As to `CN(C)CC(=O)N1CC2(CCN(C(=O)Nc3ccccc3)C2)C1.O=C(O)C(F)(F)F`, the “Percent Effect” value is on record as -36.23%.
The figure for `COc1cccc(Cn2[nH]c(C)c3c(NC(=O)C(C)OC)nnc2-3)c1` (centres undefined) is 19.31%.
Turning to `CCOCC1CN(C(=O)Cc2ccccn2)Cc2cn(C)nc21` (centres undefined), the “Percent Effect” value is -4.26%.
Turning to `Cc1nc(CNc2nc3c(s2)c(C)nn3C)cs1`, the “Percent Effect” value stood at 88.41%.
The result for `OCCN1CCN(Cc2cc(Cl)cc3cccnc23)CC1` reads -20.78%.
In the case of `O=C(O)CC(O)(CC(=O)O)C(=O)O.O[C@@]1(c2ccccn2)CC[C@H]2CN(Cc3cccc(Cl)c3Cl)C[C@H]21`, the “Percent Effect” value is reported as 3.215%.
With `c1nc(CCNc2nc(C3CC3)nc3c2CCNCC3)c[nH]1`, the “Percent Effect” value worked out at 8.345%.
Regarding `Cc1ccc(OCC(=O)Nc2cc(C(=O)O)cc(S(C)(=O)=O)c2)cc1C`, the “Percent Effect” value is given as 18.88%.
Regarding `CC(Oc1ccc2c(c1)OCO2)C(=O)N1CCC(c2ncc[nH]2)CC1` (centres undefined), the “Percent Effect” value came out at -2.052%.
The result for `CO[C@H]1C[C@@H]2CN(C(=O)c3ccc(C)s3)C[C@@H]2C1` reads 41.56%; that for `CCOC(C)c1nc(Cn2cccn2)cs1` (centres undefined), 9.263%.
The figure for `Cn1ccc(-c2cc(C(=O)N3CCC(O)CC3)c3ccccn23)n1` is -33.58%; for `Cc1cccnc1CN1CCN(c2noc(-c3ccccc3)n2)CC1` it is 16.84%.
Take `COC(=O)[C@H](CCSC)NC(=O)Cn1ccc2c(Cl)cccc21`: the “Percent Effect” value came out at 106.6%.
The figure for `O=C(C1CC1)N(Cc1ccc2cc[nH]c2c1)C1CC1` is 42.2%; for `Cc1ccc(-c2cc(C(=O)NCCC3=CCCCC3)[nH]n2)o1` it is 52.86%.
For `COCCCN(Cc1ccncc1)c1ncc(C#N)cc1Cl`, the “Percent Effect” value worked out at 15.37%.
Take `Cc1nn(C)cc1-c1cc(C(=O)NCC(C)(C)c2cccc(F)c2)n[nH]1`: the “Percent Effect” value was 26.97%.
`CCn1cc(CN2CCC(c3ncc(Cl)cc3S(C)(=O)=O)CC2)c(C)n1`: the “Percent Effect” value was 37.62%.
On to `COc1ccccc1C1CC(=O)Nc2c1c(=O)[nH]n2C1CCCC1` (centres undefined), for which the “Percent Effect” value is 42.49%.
The figure for `O=C(c1ccc[nH]1)N1CCOCC12CCCC2` is -33.44%.
The result for `c1cnn(CCNCc2csc(-c3ccsc3)n2)c1` reads -2.857%; that for `O=C(c1cncs1)N1CCc2[nH]nc(Nc3ccccc3)c2C1`, 58.68%.
The result for `COc1coc(C(=O)Nc2nc(-c3cccnc3)cs2)cc1=O` reads 11.19%.
As to `CCS(=O)(=O)Nc1cnn(Cc2cccc(F)c2)c1`, the “Percent Effect” value came to 14.06%.
The result for `CC(=O)Nc1nc(C(=O)N2CCC(Nc3cccnn3)CC2)cs1` reads -42.9%; that for `CCc1cc(C(=O)N2CCC3(CCCN(CC4CC4)C3=O)C2)cs1` (centres undefined), 1.27%; that for `Cc1n[nH]c(C)c1NC(=O)C1CCCN(C(=O)NCC(C)C)C1` (centres undefined), -0.6091%.
On to `O=C(COc1ccc2c(c1)CCC2)N1CCCC1c1ccc[nH]1` (centres undefined), for which the “Percent Effect” value came out at 107.5%.
Consider `CCSc1cc(C(=O)NCCc2nnc(-c3ccco3)[nH]2)ccn1`, for which the “Percent Effect” value is reported as -11.72%.
`O=C(O)C(F)(F)F.O=C(O)C(F)(F)F.O=C(c1ccc(F)cc1)N1CCN2C[C@H](OCc3cccnc3)C[C@H]2C1`: the “Percent Effect” value was 19.5%.
In the case of `c1ccc(Cn2cccn2)c(CNCC2CNc3ccnn3C2)c1` (centres undefined), the “Percent Effect” value came to -42.61%.
For `CCC(CC)C(=O)N1CCN(Cc2nc3ccccc3c(=O)[nH]2)CC1`, the “Percent Effect” value is listed as 5.405%.
The result for `Cc1cc(-c2cnc(N3CCCCCC3)nc2-c2cccnc2C)on1` reads 62.64%; that for `Cc1ccc(-c2cc(N)c(=O)n(CC(=O)NC3CCCCC3)n2)s1`, 21.23%.
The result for `O=C(O)CC(CC(=O)N(Cc1ccsc1)C1CC1)c1cccs1` (centres undefined) reads 15.88%; that for `Cc1nc(-c2cccc(N3CCC(NC4CCOCC4)CC3)c2)cs1`, 35.61%; that for `CN(C)c1ncc(-c2cc(C(=O)O)n(CC3CC3)c2)cn1`, 80.35%.
Regarding `Cn1cc(NS(=O)(=O)c2ccc(OC(F)(F)F)cc2)ccc1=O`, the “Percent Effect” value came out at -35.35%.
The result for `NC(=O)CN1CCC(c2csc(Nc3cnccn3)n2)CC1` reads 53.63%; that for `Cc1cc(NC(=O)N2CCOC(C(N)=O)C2)ccc1Br` (centres undefined), 15.45%; that for `CCN(CC)c1ccc(NC(=O)NC(C)Cn2cccn2)cn1` (centres undefined), -29.36%.
For `Cn1cc(NC(=O)N2CCC(CN3CCCC3)CC2)ccc1=O`, the “Percent Effect” value is 1.194%.
The figure for `O=C(CCSc1ccc2c(c1)OCCO2)NCC1CCS(=O)(=O)C1` (centres undefined) is -7.695%; for `Cn1ncc2c(N3CCS(=O)(=O)CC3)nc(C3CCCC3)nc21` it is -13.36%; for `CCS(=O)(=O)NCC(=O)NC(c1cc(C)sc1C)C(C)C` (centres undefined) it is 24.3%.
For `COCCCNC(=O)C(C)n1nc(-c2ccco2)cc(N)c1=O` (centres undefined), the “Percent Effect” value is 37.24%.
Consider `CS(=O)(=O)N[C@@H]1CN(C(=O)c2cnccn2)[C@@H]2CCCO[C@@H]21`, for which the “Percent Effect” value came out at -34.02%.
Turning to `CCc1ccc(O)c(C(=O)N2CCN(CC(=O)N(CC)CC)CC2)c1`, the “Percent Effect” value was -14.81%.
The figure for `COC(=O)c1ccoc1CN(C)CC(=O)NC1CC1` is 9.025%; for `CNS(=O)(=O)CC(=O)N1CCCc2cc(Br)ccc21` it is -18.99%.
The result for `CCS(=O)(=O)Nc1ccn(Cc2ccc(F)cc2Cl)n1` reads 28.06%; that for `NC(=O)c1ccc(NC(=O)N2CCN(c3cccs3)CC2)c(F)c1`, 54.78%.
The figure for `Cc1cccc(NC(C)C(=O)Nc2nccs2)c1` (centres undefined) is 6.251%.
Regarding `COc1cccc(C2C3=C(COC3=O)Nc3[nH]nc(C)c32)c1O` (centres undefined), the “Percent Effect” value was found to be -49.1%.
Turning to `O=C(CCC(=O)N1CCC(Oc2ncccc2Br)CC1)c1ccccc1`, the “Percent Effect” value is 95.35%.
